# Assay results from the supplement of paper PMC3545927.
# The other results are listed elsewhere or left out. The true hit rate is not given.
# Target: furin, P09958
# Assay: furin cleavage Z-score vs untreated control; higher = more cleavage, active = 3.5 or more, inactive = 1 or less, 8 variable residues between constant flanks
# Experimental: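 Multiplexed peptide-cDNA fusion cleavage assay. 8-mer variable peptides flanked by constant Cys-Ala (N-term) and Ala-Gly-Asn-Ala-Ser-Ala-Ser-Ala (C-term) and conjugated to a cDNA oligonucleotide were bead-immobilised via the N-terminus. They were treated with purified furin at a 1:10 enzyme:substrate ratio in 50 mM HEPES pH 7.5, 1 mM CaCl2, 100 mM NaCl for 7.5, 15 or 30 min. Released cDNA was counted by next-generation sequencing, and log counts versus no-furin controls were lowess-adjusted and converted to robust Z-scores.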
# Chain of furin, P09958 (P09958 whole entry): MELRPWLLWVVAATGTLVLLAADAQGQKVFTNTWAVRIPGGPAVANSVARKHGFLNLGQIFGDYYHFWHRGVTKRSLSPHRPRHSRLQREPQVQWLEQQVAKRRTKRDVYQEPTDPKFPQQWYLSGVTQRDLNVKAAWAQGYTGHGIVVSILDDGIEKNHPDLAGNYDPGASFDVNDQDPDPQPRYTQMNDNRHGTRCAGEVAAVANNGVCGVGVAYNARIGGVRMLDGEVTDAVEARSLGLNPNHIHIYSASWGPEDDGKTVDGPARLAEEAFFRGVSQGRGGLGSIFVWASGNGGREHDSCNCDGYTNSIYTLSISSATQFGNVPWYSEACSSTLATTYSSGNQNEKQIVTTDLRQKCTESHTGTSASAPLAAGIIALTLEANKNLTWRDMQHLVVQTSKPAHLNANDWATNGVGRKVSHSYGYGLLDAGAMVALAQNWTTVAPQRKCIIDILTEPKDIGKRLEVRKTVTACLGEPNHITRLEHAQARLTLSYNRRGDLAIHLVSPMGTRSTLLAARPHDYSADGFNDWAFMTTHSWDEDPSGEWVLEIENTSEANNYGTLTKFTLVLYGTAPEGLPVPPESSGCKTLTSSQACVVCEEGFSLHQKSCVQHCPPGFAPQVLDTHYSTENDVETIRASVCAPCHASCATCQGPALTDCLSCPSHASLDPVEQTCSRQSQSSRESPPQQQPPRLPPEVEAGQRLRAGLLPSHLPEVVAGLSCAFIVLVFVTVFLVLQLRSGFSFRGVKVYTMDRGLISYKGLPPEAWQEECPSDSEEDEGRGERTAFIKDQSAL
Sequence,furin cleavage Z-score (7.5 min),furin cleavage Z-score (15 min),furin cleavage Z-score (30 min)
CADYEVVTSTAGNASASA [HC2289],0.403 (inactive),0.654 (inactive),0.0996 (inactive)
CARSHRMRRHAGNASASA [FS-1272],12.9 (active),13.7 (active),9.81 (active)
CASARRGREIAGNASASA [HC662],7.44 (active),8.55 (active),8.19 (active)
CASHARPRWIAGNASASA [HC1653],0.938 (inactive),1.44,0.423 (inactive)
CARSHRDTATAGNASASA [FS-1791],0.447 (inactive),1.01,-0.325 (inactive)
CARSHRSCRTAGNASASA [FS-1792],0.788 (inactive),2.22,3.59 (active)
CASSKRAEAPAGNASASA [FS-2852],-1.06 (inactive),-1.45 (inactive),0.412 (inactive)
CAFTFSPRRHAGNASASA [HC306],-1.3 (inactive),-0.113 (inactive),-0.24 (inactive)
CASSKRNRRHAGNASASA [FS-1418],10.5 (active),12 (active),10.1 (active)
CARCYRSCETAGNASASA [FS-1688],-1.32 (inactive),0.463 (inactive),-0.398 (inactive)
CAAEEDEREIAGNASASA [HC1291],-0.251 (inactive),-1.7 (inactive),-0.863 (inactive)
CAYLTRDPTTAGNASASA [HC1562],-1.51 (inactive),-0.691 (inactive),-1.7 (inactive)
CADWEVVTSTAGNASASA [HC2288],-1.03 (inactive),-0.418 (inactive),-0.194 (inactive)
CAKANLLSVEAGNASASA [HC1410],-0.514 (inactive),-0.264 (inactive),-1.3 (inactive)
CASCPCSAHLAGNASASA [HC2500],0.854 (inactive),-0.381 (inactive),0.717 (inactive)
CAVCCCSMSYAGNASASA [HC2020],0.181 (inactive),1.69,1.02
CATCMSADLEAGNASASA [HC984],0.644 (inactive),0.775 (inactive),1.54
CAGFADLMGYAGNASASA [HC225],-1.18 (inactive),-0.646 (inactive),-1.14 (inactive)
CAMSMRVRRHAGNASASA [FS-945],10 (active),10.3 (active),7.98 (active)
CASPRGSRPSAGNASASA [HC210],0.189 (inactive),0.149 (inactive),-0.107 (inactive)
CASPNRSRRHAGNASASA [FS-300],9.77 (active),10.7 (active),7.23 (active)
CAGSVTVPHPAGNASASA [HC837],0.881 (inactive),0.63 (inactive),0.486 (inactive)
CAVVLLFLLLAGNASASA [HC520],-0.794 (inactive),-0.656 (inactive),-1.88 (inactive)

Sequence,furin cleavage Z-score (7.5 min),furin cleavage Z-score (15 min),furin cleavage Z-score (30 min)
CALDVSVIPTAGNASASA [HC871],-2.6 (inactive),-1.18 (inactive),-0.758 (inactive)
CADPTFTIETAGNASASA [HC894],-0.863 (inactive),-0.464 (inactive),-0.935 (inactive)
CATTPCSGIWAGNASASA [HC1904],-0.536 (inactive),0.611 (inactive),-1.36 (inactive)
CALWGRTRRLAGNASASA [FS-60],1.66,4.15 (active),3.16
CAPTPLLYRLAGNASASA [HC971],-0.296 (inactive),0.704 (inactive),0.366 (inactive)
CAVTQLLRRLAGNASASA [HC1137],0.0354 (inactive),-1.42 (inactive),-1.96 (inactive)
CAPSRRQQRAAGNASASA [FS-1554],9.53 (active),8.72 (active),7.58 (active)
CAPSRRTRRLAGNASASA [FS-1555],7.98 (active),11.7 (active),8.56 (active)
CAPSCRYRRLAGNASASA [FS-1054],4.67 (active),7.06 (active),7.38 (active)
CAMELCSQHLAGNASASA [HC1705],2.69,0.76 (inactive),2.04
CAMEENSQHLAGNASASA [HC18],0.787 (inactive),0.956 (inactive),2.04
CAGGSAGHTVAGNASASA [HC355],0.866 (inactive),-0.487 (inactive),0.0302 (inactive)
CAPVCCSMSYAGNASASA [HC1999],0.302 (inactive),-0.969 (inactive),1.74
CAFKTWLKAKAGNASASA [HC1156],-0.496 (inactive),-0.829 (inactive),-0.782 (inactive)
CASVLIARDQAGNASASA [HC1586],0.606 (inactive),0.779 (inactive),-0.441 (inactive)
CAQSLRCRRCAGNASASA [FS-623],-0.625 (inactive),-0.00103 (inactive),-0.127 (inactive)
CADPQRSRRCAGNASASA [FS-986],0.928 (inactive),0.649 (inactive),1.13
CAIPDRLRKCAGNASASA [FS-1014],-0.934 (inactive),-0.376 (inactive),-0.995 (inactive)
CADLELITSCAGNASASA [HC1550],0.66 (inactive),-0.229 (inactive),0.498 (inactive)
CAQVMRRRRCAGNASASA [FS-1558],7.16 (active),5.85 (active),4.82 (active)
CAEHHRSRRCAGNASASA [FS-989],2.96,3.54 (active),3.96 (active)
CASGARRRRCAGNASASA [FS-498],0.58 (inactive),0.416 (inactive),0.773 (inactive)
CASQLRYRRCAGNASASA [FS-503],5.96 (active),7.81 (active),5.84 (active)
